The source of these data is PubChem BioAssay (NCATS).

Test [1] can be described thus: qHTS for Inhibitors of the Functional Ribonucleoprotein Complex (vRNP) of Lassa (LASV) Arenavirus: LASV Primary Screen - GLuc reporter signal (AID 1347082; calls by dose curve; tested in HEK293 reporter line; further: nearly all actives have a fitted effect of over 60% in size; on activity change, negative = inhibition: series mostly up to about 57 µM). For orientation: qHTS replaces the single test concentration by a dilution series.
The nature of test [2]: qHTS for Inhibitors of the Functional Ribonucleoprotein Complex (vRNP) of Lassa (LASV) Arenavirus: Viability assay - alamar blue signal for LASV Primary Screen (AID 1347083; calls by dose curve; tested in HEK293 reporter line; further: nearly all actives have a fitted effect of over 80% in size; on activity change, negative = reduced viability: series mostly up to about 57 µM).
Test [3] is described as follows: qHTS for Inhibitors of the Functional Ribonucleoprotein Complex (vRNP) of Lymphocytic Choriomeningitis Arenaviruses (LCMV): Viability assay - alamar blue signal for LCMV Primary Screen (AID 1347085; calls by dose curve; tested in HEK293 reporter line; further: nearly all actives have a fitted effect of over 80% in size; on activity change, negative = lower viability: series mostly up to about 57 µM).
Test [4] has as its target Nucleoprotein (Lymphocytic choriomeningitis virus (strain Armstrong)) (UniProt P09992). Nature of the test: qHTS for Inhibitors of the Functional Ribonucleoprotein Complex (vRNP) of Lymphocytic Choriomeningitis Arenaviruses (LCMV): LCMV Primary Screen - GLuc reporter signal (AID 1347086). Further: nearly all actives have a fitted effect of over 70% in size. On activity change, negative = inhibition: series mostly up to about 57 µM.

Inconclusive results are not listed. A number with no mark means an inactive call. Calls of active or inactive are those of the source. Unless noted, the call rests on the fitted dose curve.
On the % scale 0 is the no-effect control and ±100 the full control effect; potency means the concentration at half of the fitted maximal effect.

Sequence of Nucleoprotein (Lymphocytic choriomeningitis virus (strain Armstrong)) (P09992 whole entry, looked up): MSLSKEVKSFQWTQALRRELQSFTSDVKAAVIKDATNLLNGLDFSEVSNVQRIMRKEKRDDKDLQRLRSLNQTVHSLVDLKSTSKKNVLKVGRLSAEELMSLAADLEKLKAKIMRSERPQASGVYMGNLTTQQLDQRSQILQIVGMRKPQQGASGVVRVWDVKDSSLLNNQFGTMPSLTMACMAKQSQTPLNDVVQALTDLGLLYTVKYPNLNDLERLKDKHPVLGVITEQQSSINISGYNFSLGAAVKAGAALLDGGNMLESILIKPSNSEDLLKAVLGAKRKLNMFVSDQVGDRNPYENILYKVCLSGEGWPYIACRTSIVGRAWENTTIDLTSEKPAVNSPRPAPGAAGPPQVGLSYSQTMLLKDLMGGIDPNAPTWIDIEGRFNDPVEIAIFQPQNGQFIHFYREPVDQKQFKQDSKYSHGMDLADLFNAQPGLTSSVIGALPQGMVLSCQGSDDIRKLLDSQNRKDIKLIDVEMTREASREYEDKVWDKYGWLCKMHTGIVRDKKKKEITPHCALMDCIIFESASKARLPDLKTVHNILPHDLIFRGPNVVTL

Take `CC(=O)NC(Cc1cnc[nH]1)C(=O)O` (stereo not given): the Potency entry in test [1], in test [2], in test [3] and in test [4] was “inactive” in each case.

Regarding `Nc1nc(=O)n([C@H]2CSC(CO)O2)cc1F` (stereo not given in full), the Potency entry in test [1], in test [2], in test [3] and in test [4] was “inactive” each time.

Consider `CNC(=O)c1ccccc1Sc1ccc2c(C=Cc3ccccn3)n[nH]c2c1`, for which the Potency entry in test [1], in test [3] and in test [4] was “inactive” each time. In addition, in test [2], the Potency is 17200 nM (active).

With `Cc1[nH]c(C=C2C(=O)Nc3ccc(S(=O)(=O)Cc4c(Cl)cccc4Cl)cc32)c(C)c1C(=O)N1CCC[C@H]1CN1CCCC1`, the Potency result in test [1], in test [2], in test [3] and in test [4] was “inactive” in each case.

For the compound `CC(=O)c1ccc(C)cc1`, the Potency result in test [1], in test [2], in test [3] and in test [4] was “inactive” throughout.

In the case of `CNC(=O)c1cccc(-c2ccc3c(N4CCOC[C@H]4C)nc(N4CCOC[C@H]4C)nc3n2)c1`, the Potency is 137 nM (active) in test [1], 137 nM (active) in test [2], 153 nM (active) in test [3] and 137 nM (active) in test [4].

Take `COc1cc(OC)c2c(c1)C(=O)OC2`: the Potency entry in test [1], in test [2], in test [3] and in test [4] was “inactive” each time.

With `NC(C(=O)O)C1ON=C(Cl)C1O` (stereo not given), the Potency entry in test [1], in test [2], in test [3] and in test [4] was “inactive” throughout.

For `CCCC(=O)OC/C=C(\C)CCC=C(C)C`, the Potency result in test [1], in test [2], in test [3] and in test [4] was “inactive” throughout.

Turning to `CCCC(=O)OCC`, the Potency entry in test [1], in test [2], in test [3] and in test [4] was “inactive” each time.

As to `CC1(C)Oc2cc3oc(=O)ccc3cc2C[C@@H]1O`, the Potency result in test [1], in test [2], in test [3] and in test [4] was “inactive” each time.

Consider `C=C1C(=O)OC2C=C(CO)CCC=C(CO)CC(OC(=O)C(C)C)C12` (stereo not given), for which the Potency result in test [1], in test [2], in test [3] and in test [4] was “inactive” in each case.

As for `COc1cc(O)c2c(=O)c3c(O)ccc(O)c3oc2c1`, the Potency entry in test [1], in test [2], in test [3] and in test [4] was “inactive” each time.

For the compound `COC(=O)[C@@H]1CC2=CC(=O)CC[C@]2(C)[C@@]23O[C@@H]2C[C@@]2(C)[C@H](CC[C@@]24CCC(=O)O4)[C@@H]13`, the Potency entry in test [1], in test [2], in test [3] and in test [4] was “inactive” each time.

In the case of `CC(C)NC[C@@H](C(=O)N1CCN(c2ncnc3c2[C@H](C)C[C@H]3O)CC1)c1ccc(Cl)cc1`, the Potency in test [1] was 968 nM (active); in test [2], 243 nM (active); in test [3] it was 485 nM (active); in test [4], 863 nM (active).

As to `COc1ccc([C@@H]2CC(=O)c3c(O)cc(O[C@@H]4O[C@H](CO)[C@@H](O)[C@H](O)[C@H]4O[C@@H]4O[C@@H](C)[C@H](O)[C@@H](O)[C@H]4O)cc3O2)cc1`, the Potency result in test [1], in test [2], in test [3] and in test [4] was “inactive” in each case.

With `CC[C@H]1NC(=O)[C@@H](NC(=O)c2ncccc2O)[C@@H](C)OC(=O)[C@H](c2ccccc2)NC(=O)[C@@H]2CC(=O)CCN2C(=O)[C@H](Cc2ccccc2)N(C)C(=O)[C@@H]2CCCN2C1=O`, the Potency result in test [1], in test [2], in test [3] and in test [4] was “inactive” throughout.

For the compound `CC12C=CC(=O)C=C1CCC1C2CCC2(C)C(C(=O)CO)CCC12` (stereo not given), the Potency entry in test [1], in test [2], in test [3] and in test [4] was “inactive” throughout.

In the case of `C=C1[C@H]2CC[C@@H]3[C@H]2C(C)(C)CCC[C@]13C`, the Potency entry in test [1], in test [2], in test [3] and in test [4] was “inactive” each time.

As to `C[C@]12CC[C@@H](O)CC1=CC(=O)C1C2CC[C@]2(C)C(=O)[C@H](O)CC12` (stereo not given in full), the Potency result in test [1], in test [2], in test [3] and in test [4] was “inactive” each time.

In the case of `C[C@]12C=CC(=O)N[C@@H]1CC[C@H]1[C@H]3CC[C@@H](C(=O)Nc4cc(C(F)(F)F)ccc4C(F)(F)F)[C@@]3(C)CC[C@@H]12`, the Potency entry in test [1], in test [2], in test [3] and in test [4] was “inactive” each time.

Regarding `CN1CC[C@@]2([C@@]34CCN(C)C3Nc3ccccc34)c3ccccc3NC12` (stereo not given in full), the Potency entry in test [1], in test [2], in test [3] and in test [4] was “inactive” throughout.

Turning to `CCCCC/C=C\C/C=C\C/C=C\CCCCCCC(=O)O[C@H](COCCCCCCCCCCCCCCCC)COP(=O)([O-])OCC[N+](C)(C)C`, the activity change, negative = inhibition is -13.6% [at 5.82 µM] in test [1] and 9.5% [at 5.82 µM] in test [4]. Moreover, the activity change, negative = reduced viability in test [2] was 4.54% [at 5.82 µM]. In addition, the activity change, negative = lower viability in test [3] is 13.1% [at 5.82 µM].

On to `Cc1nc(Nc2n[nH]c3c2CN(C(=O)N[C@H](CN(C)C)c2ccccc2)C3(C)C)c2sccc2n1`, for which the Potency in test [1] is 7690 nM (active); in test [2] it was 193 nM (active); in test [3] it was 96.8 nM (active); in test [4] it was 8630 nM (active).

Turning to `Cc1ncsc1CCO`, the Potency result in test [1], in test [2], in test [3] and in test [4] was “inactive” in each case.

Take `CO[C@H]1C=CCCC=CC(=O)O[C@H]([C@H](C)C(=O)CCCC2CC(=O)NC(=O)C2)C(C)=C[C@@H](C)[C@@H]1O`: the Potency entry in test [1], in test [2], in test [3] and in test [4] was “inactive” in each case.

As to `Cc1ccc2oc3ccccc3c(=O)c2c1`, the Potency result in test [1], in test [2], in test [3] and in test [4] was “inactive” throughout.

On to `O=c1[nH]c(O)c(/C=C2\C=Nc3ccccc32)[nH]1`, for which the Potency entry in test [1], in test [2], in test [3] and in test [4] was “inactive” each time.

For `O=CN(O)CCCP(=O)(O)O`, the Potency entry in test [1], in test [2], in test [3] and in test [4] was “inactive” throughout.

Regarding `CC(C)C(O)(C(=O)OC[C@@H]1CC[N+]2([O-])CCCC12)C(C)O` (stereo not given in full), the Potency entry in test [1], in test [2], in test [3] and in test [4] was “inactive” each time.
